Measurements reported in PubChem BioAssay (Tox21).
Inconclusive results are not listed. The source made the active and inactive calls. Unless noted, calls come from the whole dose curve; as a rule, active = well fitted curve in the direction sought with a large enough effect in the repeat runs; inconclusive = weak or mixed curves; inactive = no such curve, though single readings can be large; an effect the other way counts as inactive or inconclusive.

Key:
[1] = qHTS assay for small molecule agonists of the p53 signaling pathway (AID 651631; calls by dose curve; note: nearly all actives have a fitted effect of over 15% in size; note: potency is the fitted concentration of half-maximal effect)
Outline: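 Fluorescence intensity from cleaved LiveBLAzer B/G substrate (2 h, room temperature) served as the signal. Beforehand, HCT-116 reporter cells bearing p53 response elements were treated 16 h at 37 °C with DMSO-dissolved compounds.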

[2] = qHTS assay for small molecules that induce genotoxicity in human embryonic kidney cells expressing luciferase-tagged ATAD5 (AID 651632); note: nearly all actives have a fitted effect of over 15% in size; note: potency is the fitted concentration of half-maximal effect
Outline: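 A rise in luciferase signal from ATAD5-tagged HEK293T cells marks genetic stress. Cells were exposed to compounds for 16 hr at 37C, 5% CO2, then luciferase was quantified after a 30 min room-temperature incubation with Amplite.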

[3] = qHTS assay for small molecule agonists of the p53 signaling pathway - cell viability (AID 651633; calls by dose curve;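 note: p53RE-bla HCT reporter cells with a stable beta-lactamase p53 reporter; series mostly up to about 83 µM; nearly all actives have a fitted effect of over 30% in size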)
Outline: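 Viability counter-read: CellTiter-Glo luminescence (30 min, room temperature) in the same p53RE-bla plates. These plates had been exposed to compounds for 16 h at 37 C.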

[4] = qHTS assay for small molecules that induce genotoxicity in human embryonic kidney cells expressing luciferase-tagged ATAD5 - cell viability (AID 651634; calls by dose curve; note: nearly all actives have a fitted effect of over 25% in size)
Outline: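 Cytotoxicity counter-readout: after 15.5 hr compound treatment at 37C, live-cell protease activity in ATAD5-luciferase HEK293T cells measured by CellTiter-Fluor fluorescence, 30 min development at 37C.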

[5] = qHTS assay for small molecule disruptors of the mitochondrial membrane potential - cell viability (AID 720634; calls by dose curve;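 note: human HepG2 liver cancer cells; series mostly up to about 83 µM; nearly all actives have a fitted effect of over 20% in size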)
Outline: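 Cytotoxicity was quantified from ATP content by CellTiter-Glo luminescence in the same wells as the MMP dye read-out. HepG2 (2,000 cells/well) were plated overnight and exposed to compounds for 1 hr at 37 C.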

[6] = qHTS assay to test for compound auto fluorescence at 590 nm (red) in HepG2 cells (AID 720674)
Outline: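 1 hr compound incubation on HepG2 cells, 37 C, 5% CO2; plate read ex 540 nm / em 590 nm; intensities reported as Rose Bengal sodium equivalents.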

[7] = qHTS assay to test for compound auto fluorescence at 535 nm (green) in HepG2 cells (AID 720675)
[8] = qHTS assay to test for compound auto fluorescence at 460 nm (blue) in HEK293 cells (AID 720678)
Outline: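 HEK293 cells (2,000/well, medium with 10% dialyzed FBS) attached 4-5 hr, then exposed to compound overnight at 37C, 5% CO2. Blue fluorescence read at 405/460 nm, with triamterene as reference fluorophore.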

[9] = qHTS assay to test for compound auto fluorescence at 590 nm (red) in HEK293 cells (AID 720679)
Outline: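 HEK293 cells (2,000/well, 10% dialyzed FBS) attached 4-5 hr, then dosed with compound or DMSO and incubated overnight at 37C, 5% CO2. Red fluorescence read at 540/590 nm, Rose Bengal sodium as reference fluorophore.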

[10] = qHTS assay to test for compound auto fluorescence at 535 nm (green) in HEK293 cells (AID 720680)
[11] = qHTS assay to test for compound auto fluorescence at 460 nm (blue) in HEK293 cell free culture (AID 720681)
Outline: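 Blue fluorescence (Ex 405/Em 460 nm, triamterene-equivalent) was read immediately after pin transfer of compound or DMSO into medium (DMEM, 10% FBS) without cells.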

[12] = qHTS assay to test for compound auto fluorescence at 535 nm (green) in HEK293 cell free culture (AID 720682)
Outline: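 Intrinsic compound fluorescence is measured in culture medium containing 10% FBS, with excitation at 485 nm and detection at 535 nm, referenced to fluorescein.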

[13] = qHTS assay to test for compound auto fluorescence at 590 nm (red) in HEK293 cell free culture (AID 720683)
Outline: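 Red-channel autofluorescence of compounds in culture medium (DMEM, 10% FBS), no cells, measured at 540/590 nm. Rose Bengal sodium is the reference fluorophore for equivalence.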

[14] = qHTS assay to test for compound auto fluorescence at 590 nm (red) in HepG2 cell free culture (AID 720684)
Outline: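 Cell-free; medium MEM + 10% FBS; compound or DMSO added by pintool; read Ex 540/Em 590 nm; Rose Bengal sodium as red reference fluorophore.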

[15] = qHTS assay to test for compound auto fluorescence at 460 nm (blue) in HepG2 cell free culture (AID 720685)
Outline: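 Cell-free plates of MEM plus 10% FBS received 23 nL compound or DMSO vehicle; blue-channel (405/460 nm) intensity scored against triamterene as reference fluorophore.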

[16] = qHTS assay to test for compound auto fluorescence at 535 nm (green) in HepG2 cell free culture (AID 720686)
[17] = qHTS assay to test for compound auto fluorescence at 460 nm (blue) in HepG2 cells (AID 720687)
Outline: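 Blue-channel autofluorescence (Ex/Em 405/460 nm, triamterene-equivalent) was measured after 1 hr compound exposure at 37 C, 5% CO2. Cells were HepG2, plated overnight at 37 C in MEM plus 10% FBS.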

[18] = molecular target: Glucocorticoid receptor (Homo sapiens) (UniProt P04150); assay: qHTS assay to identify small molecule agonists of the glucocorticoid receptor (GR) signaling pathway (AID 720691; active = well fitted activation curve with a large enough effect in the signal ratio in the repeat runs, not every such curve was filed as active; the % refers to the signal ratio)
Outline: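 Agonist-mode qHTS in HeLa cells stably expressing a glucocorticoid-response-element beta-lactamase reporter. Fluorescence intensity read with FRET substrate (2 h, room temperature) after 18 h compound treatment at 37 C.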

[19] = qHTS assay for small molecule disruptors of the mitochondrial membrane potential (AID 720635)
Outline: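 Mitochondrial membrane potential tracked with Mito-MPS dye, red aggregates (ex 540/em 590 nm) against green monomers (ex 490/em 535 nm). Compound treatment 1 hr at 37C, dye 30 min in HepG2.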

[20] = molecular target: Glucocorticoid receptor (Homo sapiens) (UniProt P04150); assay: qHTS assay to identify small molecule antagonists of the glucocorticoid receptor (GR) signaling pathway (AID 720692; active = well fitted inhibition curve with a large enough effect in the signal ratio in the repeat runs, not every such curve was filed as active; the % refers to the signal ratio)
Outline: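 Inhibition of dexamethasone-driven (5 nM final) beta-lactamase expression was measured in GRE-reporter HeLa cells over 18 h at 37C. Fluorescence was read after 2 h with the B/G FRET substrate at room temperature.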

Measured: Potency

Chain of Glucocorticoid receptor (Homo sapiens) (P04150 whole entry, looked up): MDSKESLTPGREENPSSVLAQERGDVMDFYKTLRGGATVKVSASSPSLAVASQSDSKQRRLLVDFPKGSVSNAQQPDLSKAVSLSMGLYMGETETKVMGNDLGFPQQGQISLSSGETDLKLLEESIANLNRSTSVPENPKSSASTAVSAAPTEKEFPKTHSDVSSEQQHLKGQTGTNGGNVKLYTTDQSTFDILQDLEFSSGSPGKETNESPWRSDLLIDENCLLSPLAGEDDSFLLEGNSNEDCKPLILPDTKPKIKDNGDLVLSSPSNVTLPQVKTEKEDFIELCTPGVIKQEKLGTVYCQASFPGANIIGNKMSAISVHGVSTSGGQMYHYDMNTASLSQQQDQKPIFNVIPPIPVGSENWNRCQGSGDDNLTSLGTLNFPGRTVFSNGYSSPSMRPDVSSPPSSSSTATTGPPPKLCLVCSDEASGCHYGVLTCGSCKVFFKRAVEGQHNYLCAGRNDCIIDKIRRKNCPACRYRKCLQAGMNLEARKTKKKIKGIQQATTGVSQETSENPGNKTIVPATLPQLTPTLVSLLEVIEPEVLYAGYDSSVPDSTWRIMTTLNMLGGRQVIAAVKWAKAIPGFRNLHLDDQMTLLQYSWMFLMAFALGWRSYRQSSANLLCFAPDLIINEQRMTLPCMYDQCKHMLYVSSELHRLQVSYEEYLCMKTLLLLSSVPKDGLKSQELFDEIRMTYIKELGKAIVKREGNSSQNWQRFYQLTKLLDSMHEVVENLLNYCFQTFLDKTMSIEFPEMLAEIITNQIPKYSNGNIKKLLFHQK

Nc1nc2ccc(OC(F)(F)F)cc2s1
active: [1] 7.5 µM | [2] 11.9 µM
not listed: [19] | [20]
inactive: all other assays above

Cc1cccc(C)c1NC(=O)c1cc(S(N)(=O)=O)c(Cl)cc1O
not listed: [9] | [14]
inactive: all other assays above

CC[C@H]1OC(=O)[C@H](C)[C@@H](O[C@H]2C[C@@](C)(OC)[C@@H](O)[C@H](C)O2)[C@H](C)[C@@H](O[C@@H]2O[C@H](C)C[C@H](N(C)C)[C@H]2O)[C@](C)(O)C[C@@H](C)C(=O)[C@H](C)[C@@H](O)[C@]1(C)O
not listed: [7] | [14] | [18] | [20]
inactive: all other assays above

CC1=CC[C@@]23C[C@@H]1C(C)(C)[C@@H]2CC[C@H]3C
not listed: [19]
inactive: all other assays above

CCOCCC(=O)OCC
not listed: [18] | [19] | [20]
inactive: all other assays above

CCCCCCOC(=O)CCCCC
not listed: [9] | [10]
inactive: all other assays above

CCc1ccc(C)cc1
not listed: [19]
inactive: all other assays above

[Cl][Nd]([Cl])[Cl]
not listed: [19]
inactive: all other assays above
